# KDM5B inh – Primary screen for KDM5B Histone Demethylases FDH-coupled qHTS; Lysine-specific demethylase 5B (Homo sapiens), Q9UGL1; KDM5B demethylase, FDH-coupled NADH fluorescence (FDH is formaldehyde dehydrogenase); Potency, µM (top dose mostly 57.7 µM), hits mostly inhibitors; 2.6% of 220,000 active; further: nearly all actives have a fitted effect of over 70% in size
#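 Inhibition is measured as reduced NADH fluorescence generation from FDH coupling to formaldehyde release. Truncated KDM5BΔAP at 200 nM final acts on H3K4me3 peptide (12.5 µM in substrate mix) in pH 7.5 HEPES buffer with Tween-20, 30 min, room temperature.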
# IP6K1 inhibitor – Primary qHTS assay for small molecule inhibitors of Inositol hexaphosphate kinase 1 (IP6K1); activity change, % (series mostly up to about 58 µM); IP6K1 kinase, ADP-Glo luminescence, 2 h; stronger effect = lower value; AID 1645851, 2021; Inositol hexakisphosphate kinase 1 (Homo sapiens), Q92551; 0.81% of 140,000 active; in the data active means activity change below about -25%
# Target sequence (Q92551 whole entry, looked up): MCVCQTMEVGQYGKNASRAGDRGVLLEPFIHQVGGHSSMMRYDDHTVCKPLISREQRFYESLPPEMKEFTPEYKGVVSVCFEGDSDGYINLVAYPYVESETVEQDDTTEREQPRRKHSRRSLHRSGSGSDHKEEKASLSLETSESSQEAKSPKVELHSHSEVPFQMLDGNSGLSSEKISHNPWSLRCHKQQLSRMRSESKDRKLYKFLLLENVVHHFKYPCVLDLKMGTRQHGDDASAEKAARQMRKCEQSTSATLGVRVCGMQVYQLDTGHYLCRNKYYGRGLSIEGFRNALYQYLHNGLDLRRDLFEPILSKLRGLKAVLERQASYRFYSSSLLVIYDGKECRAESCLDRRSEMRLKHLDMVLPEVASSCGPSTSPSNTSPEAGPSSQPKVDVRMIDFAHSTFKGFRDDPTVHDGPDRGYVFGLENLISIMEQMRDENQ
#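 ADP-Glo luminescence measures ADP made by human IP6K1 during a 2 h RT reaction with ATP/IP6 (mix at 1.3 mM/130 uM); top library doses 57.5 and 19.1 uM final.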
# IP6K1 inh cnf – Confirmatory qHTS assay for small molecule inhibitors of Inositol hexaphosphate kinase 1 (IP6K1) | shares compounds with IP6K1 inhibitor | recombinant IP6K1 kinase, ADP-Glo luminescence, 2 h | Potency, µM (top dose mostly 49 µM), actives largely listed as inhibitors | 13% of 1,200 active | AID 1645852, 2021; further: nearly all actives have a fitted effect of over 65% in size
# Numbers stand for hits; i = inactive; ? = inconclusive; nt = no result shown. Only some compounds are listed: those with a hit (about 2.7% of all), similar ones and a draw of the others. Unless noted, the call rests on the fitted dose curve; in most records, active means well fitted inhibition curve with a large enough effect; inconclusive means small, poorly fitted or top-dose-only effect; inactive means no such curve, though single readings can be large or run the other way.
SMILES,KDM5B inh,IP6K1 inhibitor,IP6K1 inh cnf
O=C1Nc2ccc(-c3ccccc3)cc2C(=O)N2CCN(C(=O)c3cccnc3)C[C@H]12,?,i,nt
CNCC(=O)N1CCCC(N2CCN(Cc3ccc4c(c3)OCO4)CC2)C1 (stereo not given),?,-37,i
CC(=O)Nc1cccc(-c2ccc3c(n2)CN(Cc2ccccc2C)C(=O)CO3)c1,i,i,nt
CC1CCC2(CC1)OCC(C(=O)NCc1ccccc1)N2C(=O)c1ccc(Cl)c(Cl)c1 (stereo not given),i,i,nt
Cc1noc(-c2ccn3c(CNC(=O)c4ccc(F)cc4Cl)nnc3c2)n1,i,i,nt
CCC1=C(c2ccc(C)cc2)S(=O)(=O)N=C1N1CCC(C(=O)Nc2ccc(OC)c(OC)c2)CC1,i,nt,nt
CC(NC(=O)Cc1c[nH]c2ccccc12)c1ccco1 (stereo not given),i,nt,nt

# Compound activity from PubChem BioAssay.
